This is part of a sample that, as a whole, favours compounds with a hit. Of some 83,000 tested, about 20% had one in any assay.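 Cells were grown in 96-well plates and exposed to the test compound at a single concentration for 48 hours; results are reported as percent growth, with values below 10 considered active.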 Values without a mark were called inactive. Calls of active or inactive are those of the source.
system: BT-549 breast; assay: NCI-60 one-dose screen, 48 h (100 = growth as untreated, 0 = no growth, -100 = all killed); conditions: 10 µM unless noted
Protocol: Growth inhibition of the BT-549 human tumor cell line is measured as a screen for anti-cancer activity. Cells are grown in 96 well plates and exposed to the test compound for 48 hours. Compounds are tested at a single concentration, which is 10^-5 M for most compounds. The reported endpoint is percent growth (GI% or GIPRCNT), where numbers from 0 - 100% represent growth inhibition, and numbers from -100% - 0 represent cell death. For example, a value of 40 represents 60% growth inhibition. A value of 0 means no net growth occurred over the course of the experiment. A value of -40 indicates 40% of cells at the beginning of the experiment died by the end of the experiment. A value of -100 means all cells are dead at the end of the experiment.
NCI-60 Human Tumor Cell Lines Screen was performed using the standard one-dose NCI protocol, which is described in more detail at https://dtp.cancer.gov/discovery_development/nci-60/default.htm.
Compounds with GIPRCNT values below 10 were considered active. Activity score was based on GIPRCNT using the following formula: […]
Score is 0 for GIPRCNT values of 100 or above, 50 for GIPRCNT values of 0, and 100 for GIPRCNT values of -100.

Compound | growth
CC(C)OC(=O)Nc1cc(F)c(F)cc1F | 104%
O=C(Nc1cccnc1)c1ccc2ccc3ccc(C(=O)Nc4cccnc4)nc3c2n1 | 34.7%
O=S(=O)(/N=c1/n(-c2ccccc2)nc2n1CCN2C1=NCCN1)c1ccc(-c2ccccc2)cc1 | 97.9%
COc1ccc(NC(=S)NNc2ccc(-c3ccc(OC)c(OC)c3)nn2)cc1 | 98.5%
C=C(C)[C@@H]1CC[C@]2(C(=O)NCCNCCNCCN)CC[C@]3(C)[C@H](CC[C@@H]4[C@@]5(C)CC[C@H](O)C(C)(C)[C@@H]5CC[C@]43C)[C@@H]12 | -51.9% [100 µM] (active)
Cc1cnc(N)nc1OCCNC(=O)c1cccc(-c2ccc(S(=O)(=O)Nc3ccc4c(c3)N(C(=O)C3CC3)CCC4)cc2)c1 | 66.2%
Cc1nn(-c2ccccc2)c(N2CCOCC2)c1-c1nc2ccc([N+](=O)[O-])cc2[nH]1 | 96.8%
Nc1ccc(Cl)c([N+](=O)[O-])c1 | 95.1%
CC1(C)C(=O)/C(=C\c2ccco2)C[C@]2(C)[C@H]3CC=C4[C@@H]5C[C@](C)(C(=O)O)CC[C@]5(C)CC[C@@]4(C)[C@]3(C)CC[C@@H]12 | -62.6% [100 µM] (active)
COC(=O)c1cc2c(=O)[nH]cc3c2c(n1)CCC3 | 108%
COc1cc(C(=O)/C=C/c2c(-c3ccc(F)cc3)nc3sccn23)cc(OC)c1OC | 19.2%
C=C(C)[C@@H]1CC[C@]2(COCCC#N)CC[C@]3(C)[C@H](CC[C@@H]4[C@@](C)(CCCNCCC#N)[C@H](C(=C)C)CC[C@]43C)[C@@H]12 | 41% [100 µM]
CCCN1CC(c2ccc(OC)c(OC)c2)=C(c2cn(C(=O)OCC)c3ccccc23)C1=O | 58.6%
C=CCCCCOc1ccccc1-c1cnc(OCCCCC=C)n1C | 96.8%
Cc1ccc(-n2nc3n(/c2=N\C(=O)NS(=O)(=O)c2ccc(C)cc2)CCN3C2=NCCN2)cc1 | 84.4%
CCCCOC(=O)c1c(C)[nH]c(/C=C2\N=C(c3ccc[nH]3)C=C2OC)c1C | 14.9%
CC(C)(C)c1cc(C(=O)N2CCC(C(=O)NCCN)CC2)cc(C(C)(C)C)c1 | 95.4%
COc1ccc(N(c2nc(-c3ccc([N+](=O)[O-])cc3)cs2)C(C)C)cc1 | 97%
COC(=O)[C@]1(C)CC[C@]2(C)CC[C@]3(C)C(=CC(=O)[C@@H]4[C@@]5(C)CCC(=O)NC(C)(C)[C@@H]5CC[C@]43C)[C@@H]2C1 | -78.6% [100 µM] (active)
C=C(C)[C@@H]1CC[C@]2(C(=O)NCCCN)CC[C@]3(C)[C@H](CC[C@@H]4[C@@]5(C)CC[C@H](O)C(C)(C)[C@@H]5CC[C@]43C)[C@@H]12 | -2.14% [100 µM] (active)

Compound | growth
COc1cc(/C=C/C(=O)/C=C/c2ccc(-n3ccnc3)cc2)ccc1O | 102%
COc1cc(-c2nc(SCCC(C)C)nc(Nc3ccccc3)c2C#N)cc(OC)c1OC | 96.4%
CCOC(=O)c1nn(C2CCCCO2)c2ccc(NS(=O)(=O)c3ccc(C)cc3)cc12 (stereo not given) | 91.8%
COc1cc2c(=O)[nH]c3cc([N+](=O)[O-])ccc3c2cc1[N+](=O)[O-] | 50.4%
CCCCCCCCCCCCCC[n+]1cccc(C(N)=O)c1 | -49.9% (active)
Cc1cccc(C[C@H](NC(=O)Nc2ccc(Cl)cc2F)C(=O)N[C@@H]2C(=O)N3C[C@H](OC(=O)CCN(C)C)C[C@H]3C(=O)N3CCCC[C@H]3C(=O)N[C@@H](C)C(=O)N3C[C@H](C)C[C@H]3C(=O)O[C@H]2C)c1 | 4.55% (active)
CCN(CC)CC(C)Nc1ccc(C)c2sc3ccccc3c(=O)c12 (stereo not given) | 82.3%
CCCSc1nc(N)nc2nc[nH]c12 | 156%
C#CC(OC(=O)N(C)C)(c1ccccc1)c1ccc(F)cc1 (stereo not given) | 111%
CC(C)=CC/C=C(/C)[C@H]1CC[C@]2(C)[C@@H]1CC[C@@H]1[C@@]3(C)CC/C(=N/O)C(C)(C)[C@@H]3CC[C@]12C | 61.5% [100 µM]
CC(=O)CC(=O)SC1=NCCS1 | 116%
COc1ccc(C2CC(c3cc(OC)c(OC)c(OC)c3)=NN2C(C)=O)cc1OCC(=O)Nc1nc2ccc(C(F)(F)F)cc2s1 (stereo not given) | 47.5%
COc1cc(/C=C/C(=O)/C=C/c2ccc(-n3ccnc3C)cc2)ccc1O | 95.5%
Cn1cc(-c2nnc(-c3ccccc3)s2)c2cc(Br)cnc21 | 104%
FC(F)(F)c1ccc2c(c1)Sc1ccccc1N2 | 93.3%
O=c1[nH]c2cc(Cl)c(Cl)cc2n2cc3ncccc3c12 | 109%
C=C1C(=O)O[C@H]2[C@H]1CC/C(COC(=O)NCc1ccc(Cn3c(=O)sn(-c4ccc(Cl)cc4)c3=O)cc1)=C\CC[C@@]1(C)O[C@@H]21 | 66.1%
O=C1CC(C(F)(F)F)Cc2nc3ccc(Br)cc3cc21 (stereo not given) | 96.3%
Cc1cc(C)c(S(=O)(=O)/N=c2/n(-c3ccccc3)nc3n2CCN3C2=NCCN2)c(C)c1 | 73.8%
CC(C)[C@H]1CCC2=C3CC[C@]45OC(=O)[C@@]6(CCC(C)(C)C[C@H]64)CC[C@@]5(C)[C@]3(C)CC[C@@]21C | 82.1% [100 µM]

Source: PubChem BioAssay (NCI)
